Records with an inconclusive call do not appear. Where a call stands in place of a potency, no number is given. A number with no mark means an inactive call. Calls of active or inactive are those of the source. Unless noted, calls come from the whole dose curve; as a rule, active = well fitted curve in the direction sought with a large enough effect in the repeat runs; inconclusive = weak or mixed curves; inactive = no such curve, though single readings can be large; an effect the other way counts as inactive or inconclusive.
Legend:
[1] = target: Luciferin 4-monooxygenase (Photinus pyralis) (UniProt P08659); test: qHTS assay to identify small molecule inhibitors of firefly luciferase (AID 1224835); note: nearly all actives have a fitted effect of over 25% in size; note: potency is the fitted concentration of half-maximal effect; for activity change, negative = inhibition: series mostly up to about 120 µM
Chain of Luciferin 4-monooxygenase (Photinus pyralis) (P08659 whole entry, looked up): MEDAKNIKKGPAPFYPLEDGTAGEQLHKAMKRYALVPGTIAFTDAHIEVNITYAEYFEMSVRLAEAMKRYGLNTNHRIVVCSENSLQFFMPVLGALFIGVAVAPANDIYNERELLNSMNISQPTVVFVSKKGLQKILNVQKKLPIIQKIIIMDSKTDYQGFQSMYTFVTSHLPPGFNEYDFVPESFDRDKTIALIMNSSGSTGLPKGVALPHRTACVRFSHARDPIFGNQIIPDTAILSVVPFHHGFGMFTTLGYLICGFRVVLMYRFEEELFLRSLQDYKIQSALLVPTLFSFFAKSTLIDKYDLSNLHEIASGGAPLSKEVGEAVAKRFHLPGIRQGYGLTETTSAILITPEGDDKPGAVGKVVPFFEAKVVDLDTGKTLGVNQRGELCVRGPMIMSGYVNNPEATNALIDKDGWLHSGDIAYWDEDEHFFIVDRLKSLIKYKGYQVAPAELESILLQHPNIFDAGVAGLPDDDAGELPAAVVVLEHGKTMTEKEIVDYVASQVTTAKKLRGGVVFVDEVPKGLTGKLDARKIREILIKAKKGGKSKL
How it was run: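 Biochemical qHTS: compounds run as interplate titrations against purified firefly enzyme, with D-luciferin and ATP each at its KM concentration. Light output recorded by CCD imaging.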

[2] = qHTS assay to identify small molecule agonists of the constitutive androstane receptor (CAR) signaling pathway - cell viability counter screen (AID 1224836); note: series mostly up to about 92 µM; nearly all actives have a fitted effect of over 45% in size
How it was run: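 Counter screen multiplexed with the CAR reporter readout: HepG2 cells co-transfected with hCAR and the CYP2B6-2.2kb construct receive a 15-concentration compound series and 0.75 uM PK11195 (final), then CellTiter-Fluor fluorescence is read after 23 h.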

[3] = qHTS assay to identify small molecule antagonists of the constitutive androstane receptor (CAR) signaling pathway - cell viability counter screen (AID 1224837); note: nearly all actives have a fitted effect of over 45% in size; note: potency is the fitted concentration of half-maximal effect; for activity change, negative = cytotoxicity: series mostly up to about 92 µM
How it was run: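 Viability was measured with CellTiter-Fluor in a HepG2 line carrying stably transfected hCAR and a CYP2B6-2.2kb construct. Cells were exposed for 23 hr at 37 C to 15 compound concentrations with 50 nM CITCO as agonist.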

[4] = qHTS assay to identify small molecule antagonists of the estrogen related receptor signaling pathway with the pleiotropic PPARgamma coactivator (PGC) from Tox21 10K library - cell viability counter screen (AID 1224840; active = well fitted cell-killing curve with a large enough effect in the repeat runs, not every such curve was filed as active; note: nearly all actives have a fitted effect of over 40% in size)
How it was run: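 Multiplexed viability counter screen in the PGC/ERR cell line: cells treated with DMSO-dissolved compounds for 17.5 hours at 37 C, then viability measured as CellTiter-Fluor fluorescence.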

[5] = target: Thyrotropin receptor (Homo sapiens) (UniProt P16473); test: qHTS assay to identify small molecule agonists of the thyroid stimulating hormone receptor (TSHR) signaling pathway (AID 1224843; calls by dose curve; note: nearly all actives have a fitted effect of over 45% in size; note: potency is the fitted concentration of half-maximal effect)
Chain of Thyrotropin receptor (Homo sapiens) (P16473 whole entry, looked up): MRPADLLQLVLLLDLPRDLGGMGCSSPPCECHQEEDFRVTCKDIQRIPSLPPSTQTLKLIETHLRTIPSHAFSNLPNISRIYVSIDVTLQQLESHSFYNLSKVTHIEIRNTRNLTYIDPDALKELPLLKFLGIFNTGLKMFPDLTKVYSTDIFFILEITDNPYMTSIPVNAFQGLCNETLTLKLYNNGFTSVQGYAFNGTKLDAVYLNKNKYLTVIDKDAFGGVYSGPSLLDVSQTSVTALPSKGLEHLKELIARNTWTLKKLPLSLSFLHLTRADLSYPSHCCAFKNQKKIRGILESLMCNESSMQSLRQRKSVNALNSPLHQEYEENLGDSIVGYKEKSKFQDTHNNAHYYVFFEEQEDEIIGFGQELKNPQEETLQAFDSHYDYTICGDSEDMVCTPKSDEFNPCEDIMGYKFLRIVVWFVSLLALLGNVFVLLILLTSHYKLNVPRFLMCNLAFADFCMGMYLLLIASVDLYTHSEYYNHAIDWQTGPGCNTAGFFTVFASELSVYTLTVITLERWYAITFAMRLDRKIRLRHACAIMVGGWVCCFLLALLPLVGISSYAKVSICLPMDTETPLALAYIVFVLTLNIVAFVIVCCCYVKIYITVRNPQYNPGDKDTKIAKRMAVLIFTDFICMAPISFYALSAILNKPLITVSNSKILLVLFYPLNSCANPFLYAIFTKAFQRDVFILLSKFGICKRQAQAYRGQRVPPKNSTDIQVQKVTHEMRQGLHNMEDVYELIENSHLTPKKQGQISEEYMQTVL
How it was run: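 Agonist-mode screen: TSHR HEK293 cells received test chemicals for half an hour at room temperature, then HTRF cAMP detection reagents for one hour prior to fluorescence measurement. Each chemical ran as a 15-concentration series, triplicated.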

[6] = qHTS assay to identify small molecule agonists of the hypoxia (HIF-1) signaling pathway - cell viability counter screen (AID 1224844; calls by dose curve; note: nearly all actives have a fitted effect of over 50% in size; note: potency is the fitted concentration of half-maximal effect)
How it was run: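 Cytotoxicity was measured in parallel with the HRE-driven beta-lactamase readout: after 17 hrs of compound exposure at 37C, HRE-bla ME-180 cells received CellTiter-Glo and luminescence was recorded 30 min later.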

[7] = qHTS assay to identify small molecule agonists of H2AX - cell viability counter screen (AID 1224847; calls by dose curve; note: nearly all actives have a fitted effect of over 30% in size; note: potency is the fitted concentration of half-maximal effect; for activity change, negative = cytotoxicity: top concentration of the series differs between compounds)
How it was run: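 We seed wild-type CHO-K1 cells overnight, treat them for 3 hr at 37C with compounds in 15-concentration series, and quantify remaining viability by CellTiter-Glo luminescence.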

[8] = target: Nuclear receptor subfamily 1 group I member 3 (Homo sapiens) (UniProt Q14994); test: qHTS assay to identify small molecule antagonists of the constitutive androstane receptor (CAR) signaling pathway (AID 1224838);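 note: HepG2 cells stably expressing hCAR with CYP2B6 luciferase reporter stimulated by CITCO; nearly all actives have a fitted effect of over 40% in size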; note: potency is the fitted concentration of half-maximal effect
Chain of Nuclear receptor subfamily 1 group I member 3 (Homo sapiens) (Q14994 whole entry, looked up): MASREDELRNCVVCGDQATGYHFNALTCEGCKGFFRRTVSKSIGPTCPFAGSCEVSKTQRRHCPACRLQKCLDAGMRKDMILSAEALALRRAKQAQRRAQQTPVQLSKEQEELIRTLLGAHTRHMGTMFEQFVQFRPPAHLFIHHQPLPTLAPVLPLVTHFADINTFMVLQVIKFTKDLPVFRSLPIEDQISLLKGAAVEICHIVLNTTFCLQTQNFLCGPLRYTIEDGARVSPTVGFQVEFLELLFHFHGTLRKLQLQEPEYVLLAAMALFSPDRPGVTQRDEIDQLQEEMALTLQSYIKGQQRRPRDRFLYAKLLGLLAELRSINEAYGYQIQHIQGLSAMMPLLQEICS
How it was run: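 Antagonist mode used CITCO at a final 50 nM to activate CAR in human hepatoma HepG2 cells carrying stable hCAR and a 2.2 kb CYP2B6 promoter-luciferase construct. Compounds were tested at 15 concentrations over 24 h, with luminescence as the end point.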

[9] = target: Nuclear receptor subfamily 1 group I member 3 (Homo sapiens) (UniProt Q14994); test: qHTS assay to identify small molecule agonists of the constitutive androstane receptor (CAR) signaling pathway (AID 1224839); note: nearly all actives have a fitted effect of over 15% in size; note: potency is the fitted concentration of half-maximal effect; for activation: series mostly up to about 92 µM
How it was run: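 A 15-concentration quantitative screen uses HepG2 cells co-transfected stably with human CAR and CYP2B6-2.2kb reporter. Treatment lasts 24 h with 0.75 uM PK11195 final present; ONE-Glo luminescence is the signal.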

[10] = qHTS assay to identify small molecule antagonists of the estrogen related receptor signaling pathway with the pleiotropic PPARgamma coactivator (PGC) from Tox21 10K library (AID 1224841; call rule not given here; note: actives are mostly falling curves and most rising ones were filed inactive; nearly all actives have a fitted effect of over 50% in size; note: potency is the fitted concentration of half-maximal effect; for activity, negative = inhibition: series mostly up to about 92 µM)
How it was run: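 Steps: plate 2,000 PGC/ERR cells per well; incubate 6 h at 37 C with 5% CO2; transfer compounds from DMSO stocks by pin tool; incubate 18 h at 37 C; add One-Glo; measure luminescence 30 min later.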

[11] = qHTS assay to identify small molecule agonists of the estrogen related receptor signaling pathway with the pleiotropic PPARgamma coactivator (PGC) from Tox21 10K library (AID 1224842); note: nearly all actives have a fitted effect of over 15% in size; note: potency is the fitted concentration of half-maximal effect
How it was run: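 PGC/ERR reporter cell line, 2,000 cells per well, incubated 6 h at 37 C before 23 nL compound in DMSO was added. After 18 h at 37 C, One-Glo luminescence read following 30 min at room temperature.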

[12] = qHTS assay to identify small molecule agonists of H2AX (AID 1224845; active = well fitted activation curve with a large enough effect in the signal ratio in the repeat runs, not every such curve was filed as active; the % refers to the signal ratio)
How it was run: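 Wild-type CHO-K1 cells, plated overnight, exposed 3hr at 37C to 15 concentrations (0.76% DMSO final). Lysed, then HTRF anti-pH2AX (S139) cryptate and anti-H2AX-d2 antibodies, 24 hr room temperature; 665/620 nm emission read.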

[13] = qHTS assay to identify small molecule agonists of the hypoxia (HIF-1) signaling pathway (AID 1224846; active = well fitted activation curve with a large enough effect in the signal ratio in the repeat runs, not every such curve was filed as active; the % refers to the signal ratio; note: potency is the fitted concentration of half-maximal effect)
How it was run: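 Compounds from the Tox21 10K library, dissolved in DMSO, are tested for induction of a hypoxia response element–controlled beta-lactamase reporter in ME-180 cells. Exposure lasts 17 hrs at 37C after a 5 hr settling period, followed by CCF4-AM FRET substrate.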

O=C(Nc1ccc([N+](=O)[O-])cc1)Nc1ccc([N+](=O)[O-])cc1 (tested in a mixture with another compound)
Potency [1]: inactive
Potency [2]: inactive
Potency [3]: inactive
Potency [4]: inactive
Potency [5]: inactive
Potency [6]: inactive
Potency [7]: 17.5 µM (active)

CCCCCCCCCCCCCCCCCCNC(=O)OC1CCN(C(=O)OC[C@H](COC(=O)N(Cc2cccc[n+]2CC)C(=O)c2ccccc2OC)OC)CC1
Potency [1]: inactive
Potency [2]: inactive
Potency [8]: inactive
Potency [9]: inactive
Potency [10]: 11.9 µM (active)
Potency [11]: inactive
Potency [12]: inactive

CCN(CC)c1ccc(C=O)cc1
Potency [2]: inactive
Potency [3]: inactive
Potency [8]: inactive
Potency [4]: inactive
Potency [5]: inactive
Potency [6]: inactive
Potency [12]: inactive
Potency [13]: inactive
Potency [7]: inactive

c1ccc(-c2ccc(C(c3ccccc3)n3ccnc3)cc2)cc1 (stereo not drawn)
Potency [1]: inactive
Potency [2]: inactive
Potency [3]: inactive
Potency [4]: inactive
Potency [10]: 29.8 µM (active)
Potency [11]: inactive
Potency [5]: inactive
Potency [6]: inactive

CC1=CC[C@@H](C(C)(C)O)CC1
Potency [1]: inactive
Potency [2]: inactive
Potency [3]: inactive
Potency [4]: inactive
Potency [5]: inactive
Potency [6]: inactive
Potency [12]: inactive
Potency [7]: inactive

CC(C)(c1ccc(Oc2ccc(N)cc2)cc1)c1ccc(Oc2ccc(N)cc2)cc1
Potency [1]: 22.4 µM (active)
Potency [8]: inactive
Potency [5]: 27.3 µM (active)
Potency [6]: 24.5 µM (active)

CCSCC
Potency [1]: inactive
Potency [2]: inactive
Potency [3]: inactive
Potency [4]: inactive
Potency [6]: inactive
Potency [13]: inactive

CCOC(=O)C1=NN(c2ccc(Cl)cc2Cl)C(C)(C(=O)OCC)C1 (stereo not drawn)
Potency [1]: inactive
Potency [2]: inactive
Potency [3]: inactive
Potency [4]: inactive
Potency [11]: inactive
Potency [6]: inactive
Potency [13]: inactive
Potency [7]: 113 µM (active)

S=C1NC=NC2N=CNC12 (stereo not drawn)
Potency [1]: inactive
Potency [2]: inactive
Potency [8]: 6.11 µM (active)
Potency [9]: inactive
Potency [4]: inactive
Potency [10]: 0.486 µM (active)
Potency [11]: inactive
Potency [5]: inactive
Potency [6]: inactive
Potency [13]: inactive
Potency [7]: 3.19 µM (active)

O=C(NCc1ncc(C(F)(F)F)cc1Cl)c1c(Cl)cccc1Cl
Potency [1]: inactive
Potency [2]: inactive
Potency [3]: inactive
Potency [9]: inactive
Potency [6]: inactive
Potency [12]: inactive
Potency [13]: 15.5 µM (active)

O=C1OC2(c3ccccc31)c1ccc(O)c(Br)c1Oc1c2ccc(O)c1Br
Potency [1]: 35.6 µM (active)
Potency [3]: inactive
Potency [9]: inactive
Potency [10]: inactive
Potency [11]: inactive
Potency [6]: inactive
Potency [7]: inactive

CN1CC[C@H](c2c(O)cc(O)c3c(=O)cc(-c4ccccc4Cl)oc23)[C@H](O)C1
Potency [3]: 0.0944 µM (active)
Potency [8]: 0.596 µM (active)
Potency [9]: inactive
Potency [4]: inactive
Potency [10]: inactive
Potency [11]: 0.531 µM (active)
Potency [6]: inactive
Potency [12]: inactive

CC(=O)Nc1ccc(N=Nc2cc(C)ccc2O)cc1
Potency [1]: 3.17 µM (active)
Potency [3]: inactive
Potency [8]: inactive
Potency [11]: 4.33 µM (active)
Potency [6]: inactive

O=C1OC(O)C(C(Cl)Cl)=C1Cl (stereo not drawn)
Potency [1]: inactive
Potency [2]: inactive
Potency [3]: inactive
Potency [5]: inactive
Potency [7]: inactive

[Cl][Eu]([Cl])[Cl]
Potency [1]: 31.7 µM (active)
Potency [2]: inactive
Potency [3]: inactive
Potency [4]: inactive
Potency [6]: inactive
Potency [13]: inactive
Potency [7]: inactive

CC/C=C\C/C=C\C/C=C\CCCCCCCC(=O)OC
Potency [1]: inactive
Potency [2]: inactive
Potency [3]: inactive
Potency [6]: inactive
Potency [13]: inactive

ClC(c1ccccc1)(c1ccccc1)c1ccccc1
Potency [1]: inactive
Potency [2]: inactive
Potency [3]: inactive
Potency [9]: 21.7 µM (active)
Potency [4]: inactive
Potency [6]: inactive
Potency [13]: inactive
Potency [7]: inactive

O=C(O)CN(CCCN(CC(=O)O)CC(=O)O)CC(=O)O
activity change, negative = inhibition [1]: 0.284% [at 23.6 µM]
viability change, negative = cytotoxic [2]: -21.6% [at 19 µM]
activity, negative = inhibition [8]: -21.7% [at 19 µM]
activation [9]: -1.05% [at 19 µM]
viability change, negative = cytotoxic [4]: -3.45% [at 19 µM]
activation [5]: -0.184% [at 19 µM]
activity change, negative = cytotoxicity [6]: -18% [at 15.8 µM]
activation (H2AX phosphorylation) [12]: 1.1% [at 31.6 µM]
activation [13]: 1.13% [at 15.8 µM]
activity change, negative = cytotoxicity [7]: 0.112% [at 31.6 µM]

Nc1cccnc1N
Potency [1]: inactive
Potency [8]: inactive
Potency [9]: inactive
Potency [5]: inactive
Potency [6]: inactive
Potency [13]: inactive
Potency [7]: inactive

c1ccc2c(c1)-c1ccc3ccc4cccc5cc-2c1c3c45
Potency [1]: 11 µM (active)
Potency [9]: 11.9 µM (active)
Potency [5]: inactive
Potency [6]: inactive
Potency [12]: inactive
Potency [7]: inactive

CCOc1ccc([N+](=O)[O-])cc1
Potency [2]: inactive
Potency [3]: inactive
Potency [4]: inactive
Potency [6]: inactive
Potency [12]: inactive

Cc1c(Cl)c(=O)oc2cc(O)ccc12
Potency [1]: inactive
Potency [8]: inactive
Potency [5]: inactive
Potency [6]: inactive
Potency [7]: inactive

— PubChem BioAssay (Tox21)
